Results reported in PubChem BioAssay (NCI).
Compounds without any hit were thinned out: in the full panel of roughly 83,000, 20% have a hit.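 Percent growth is the endpoint: 0 to 100 indicates growth inhibition (40 means 60% inhibition), 0 means no net growth, and negative values indicate cell death.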 Calls of active or inactive are those of the source.

test system: SK-MEL-5 melanoma; experiment: NCI-60 one-dose screen, 48 h (100 = growth as untreated, 0 = no growth, -100 = all killed); details: 10 µM unless noted
Experimental: Growth inhibition of the SK-MEL-5 human tumor cell line is measured as a screen for anti-cancer activity. Cells are grown in 96 well plates and exposed to the test compound for 48 hours. Compounds are tested at a single concentration, which is 10^-5 M for most compounds. The reported endpoint is percent growth (GI% or GIPRCNT), where numbers from 0 - 100% represent growth inhibition, and numbers from -100% - 0 represent cell death. For example, a value of 40 represents 60% growth inhibition. A value of 0 means no net growth occurred over the course of the experiment. A value of -40 indicates 40% of cells at the beginning of the experiment died by the end of the experiment. A value of -100 means all cells are dead at the end of the experiment.
NCI-60 Human Tumor Cell Lines Screen was performed using the standard one-dose NCI protocol, which is described in more detail at https://dtp.cancer.gov/discovery_development/nci-60/default.htm.
Compounds with GIPRCNT values below 10 were considered active. Activity score was based on GIPRCNT using the following formula: […]
Score is 0 for GIPRCNT values of 100 or above, 50 for GIPRCNT values of 0, and 100 for GIPRCNT values of -100.

Q: With `O=C(Nn1c2c(sc1=NC1CC1)C(=O)c1ccccc1C2=O)c1cc2ccc1CCc1ccc(cc1)CC2` as the molecule, how does the growth read?
A: -77.6% (active)

Q: Which growth does the source give for `N#CC1=C(N)Oc2c(sc3c(Br)cccc23)C1c1ccc(Cl)cc1` (stereo not given) here?
A: 17.3% (inactive)

Q: `Nc1nc(-c2ccc(Cl)cc2)nc2c1sc(=S)n2-c1ccccc1` was tested. Which growth did it give?
A: 36.8% (inactive)

Q: Which growth does the source give for `[O-]/[N+](=C\c1ccc(-n2cc(Cc3ccccc3Cc3cn(-c4ccc(/C=[N+](/[O-])c5ccccc5)cc4)nn3)nn2)cc1)c1ccccc1` here?
A: 105% (inactive)

Q: How did the growth turn out when `N#CC1=C(N)Oc2c(ccc3ccccc23)C1c1ccccc1` (stereo not given) was run?
A: 4.54% (active)

Q: With `COc1cc(C2c3cc(OC(C)=O)c(OC)cc3CC3C(=O)OCC32)ccc1OC(C)=O` (stereo not given) as the molecule, how does the growth read?
A: 109% (inactive)

Q: How did the growth turn out when `CCN(CC)S(=O)(=O)c1ccc(S(=O)(=O)N2CCC[C@@H](C(=O)N3CCN(c4nc(C(C)C)no4)CC3)C2)cc1` was run?
A: 17.2% (inactive)

Q: How did the growth turn out when `CCOc1ccc(NC(=O)CSc2oc(-c3ccccc3)nc2S(=O)(=O)c2ccc(C)cc2)cc1` was run?
A: 81.2% (inactive)

Q: Which growth does the source give for `COC(=O)C1Cc2ccccc2CN1C(=O)c1ccc2c(c1)Cc1ccccc1-2` (stereo not given) here?
A: -39.9% [50 µM] (active)

Q: `C=CC[Se]C(=O)Cc1c(C)n(C(=O)c2ccc(Cl)cc2)c2ccc(OC)cc12` was tested. Which growth did it give?
A: -69.7% (active)

Q: For `C#CCOc1cccc(Nc2ncnc3ccc(NC(=O)C=C)cc23)c1`, which growth is on record?
A: 65.7% (inactive)

Q: `Nc1nc(N)c(-c2ccc(Cl)c(Cl)c2)c(CBr)n1` was tested. Which growth did it give?
A: 62.6% (inactive)

Q: With `O=S(=O)(NCCCNc1nccc(-c2c(-c3ccc(F)c(O)c3)nc3sccn23)n1)c1ccccc1` as the molecule, how does the growth read?
A: 51.1% (inactive)

Q: How did the growth turn out when `Nc1nc2ccccc2c2c(=O)c3cccc(Cl)c3sc12` was run?
A: 96.3% (inactive)

Q: How did the growth turn out when `CCOc1ccccc1Cn1ccnc1CCc1c(Cl)c(O)cc(O)c1C(=O)OC` was run?
A: 94.6% (inactive)

Q: `S=c1sc2c(Cl)nc(-c3cccnc3)nc2n1-c1ccccc1` was tested. Which growth did it give?
A: 76.3% (inactive)

Q: Which growth does the source give for `CC(C)(Sc1cc(C(C)(C)C)c(OC(=O)CCCC(=O)O)c(C(C)(C)C)c1)Sc1cc(C(C)(C)C)c(OC(=O)CCCC(=O)O)c(C(C)(C)C)c1` here?
A: -3.74% (active)

Q: With `C=CCc1c(O)c(C(=O)/C=C/c2ccccc2)c(OC)c2ccoc12` as the molecule, how does the growth read?
A: 33.3% (inactive)

Q: Which growth does the source give for `Cc1ccc(C2=Nc3c(N)ncnc3NC(c3cccc(Nc4ccnc5cc(C(F)(F)F)ccc45)c3)C2)cc1` (stereo not given) here?
A: 12.1% (inactive)

Q: With `CCOC(=O)Cc1cnc(N/N=C(\C)c2cc3ccccc3o2)s1` as the molecule, how does the growth read?
A: 99.3% (inactive)

Q: For `Cc1ccc(CNc2ccc3nc(CCC4CCCCC4)[nH]c3c2)cc1`, which growth is on record?
A: -19.5% (active)

Q: With `CCOC(=O)C/C(=N\Nc1cc(=O)[nH]c2ccc(Br)cc12)C(=O)OCC` as the molecule, how does the growth read?
A: 95.1% (inactive)

Q: For `CC(=O)N1N=C(c2ccc(C(F)(F)F)c(F)c2)CC1c1[nH]c(C)c(C(=O)NCC(F)(F)F)c1C` (stereo not given), which growth is on record?
A: 81.7% (inactive)

Q: How did the growth turn out when `COc1ccc(-c2nc3cc(C(=O)NCc4ccccc4)ccc3n2C2CCCCC2)cc1` was run?
A: 38.6% (inactive)

Q: How did the growth turn out when `CN(C)c1ccc(C(=O)OCCCCCCl)cc1` was run?
A: 98.5% (inactive)

Q: Which growth does the source give for `OCCn1cc(-c2nc(-c3c[nH]c4ncccc34)cs2)c2cc(F)ccc21` here?
A: 63% (inactive)

Q: Which growth does the source give for `O=C(Nc1nc(-c2ccc(Cl)cc2)nc2c1sc(=S)n2-c1ccccc1)C(F)(F)F` here?
A: 64.9% (inactive)

Q: For `Cc1ccccc1/C=C/C(=O)c1cccc(OCCCOc2cccc(C(=O)/C=C/c3ccccc3C)c2)c1`, which growth is on record?
A: 99.5% [3 µM] (inactive)

Q: `Nc1cnc(C(=O)NNc2nc3cc(F)ccc3n3cccc23)cn1` was tested. Which growth did it give?
A: 34.5% (inactive)

Q: For `N#Cc1ccc(O)c(C2=NCC(c3ccccc3)O2)c1` (stereo not given), which growth is on record?
A: 39.1% (inactive)

Q: For `CC(=O)O[C@H]1CC2CCC3C(CC[C@@]4(C)C3C[C@H]([N+]3(C)CCCCC3)[C@@H]4OC(C)=O)[C@@]2(C)C[C@@H]1N1CCCCC1` (stereo not given in full), which growth is on record?
A: 112% (inactive)

Q: Which growth does the source give for `CC(=O)Oc1ccc(C)cc1C` here?
A: 108% (inactive)

Q: With `O=[N+]([O-])c1ccc(O)cc1Br` as the molecule, how does the growth read?
A: 93.3% (inactive)

Q: How did the growth turn out when `O=C(CN1C(=O)NC2NC(=O)NC21)N/N=C/c1ccccc1[N+](=O)[O-]` (stereo not given) was run?
A: 99.3% (inactive)

Q: `Cc1nc2sc(C(=O)Nc3ccc(Br)cc3)c(N)c2cc1C(O)c1ccccc1` (stereo not given) was tested. Which growth did it give?
A: 39.9% (inactive)

Q: With `COC(=O)[C@]1(C)CCC[C@]2(C)[C@H]3C[C@H]4C(C(C)C)=C[C@]3(CC[C@H]21)[C@@H]1C(=O)CC[C@H](OCCC#N)[C@@H]14` as the molecule, how does the growth read?
A: 79.4% (inactive)

Q: For `O=C1C(Cl)=C(Nc2ccc(S(=O)(=O)N3CCOCC3)cc2)C(=O)c2ccccc21`, which growth is on record?
A: 86.8% (inactive)

Q: Which growth does the source give for `CCSc1nc2scc(C)c2c(=O)[nH]1` here?
A: 99.9% (inactive)

Q: With `COc1cc(OC)c(/C=C/C(=O)c2c(OC)cccc2OC)c(OC)c1` as the molecule, how does the growth read?
A: 1.1% (active)

Q: How did the growth turn out when `CC1=NC2=Nn3c(c4cnn(-c5ccccc5)c4n/c3=N\N)NN2C(c2ccccc2)=C1` was run?
A: 91% (inactive)
